Laboratory results from PubChem BioAssay (NCATS).
Results filed as inconclusive are left out. Entries that show only a call come without a potency. Values without a mark were called inactive. Active and inactive are the calls of the source. Calls follow the shape of the dose curve; as a rule, active = well fitted cell-killing curve with a large enough effect; inconclusive = small, poorly fitted or top-dose-only effect, or effect the other way; inactive = no such curve, though single readings can be large or run the other way.

Columns and labels:
[1] = Viability qHTS for spleen associated tyrosine kinase inhibitor (SYKi) naive MV4-11 cells (AID 1963823); also: nearly all actives have a fitted effect of over 40% in size
Procedure, shortened: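 qHTS, SYK inhibitor-naive MV4-11; 500 cells/well; 72 hr compound exposure, 37 C; CellTiter-Glo added, 10 min RT; luminescence read.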

[2] = Viability qHTS for spleen associated tyrosine kinase inhibitor (SYKi) drug resistant MV4-11 cells (AID 1963824); also: nearly all actives have a fitted effect of over 35% in size
Procedure, shortened: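 SYK-inhibitor-resistant MV4-11 AML cells were seeded at 500 per well onto compound and cultured 72 hours (37 °C, 5% CO2). CellTiter-Glo was then added, and after 10 min at room temperature, luminescence gave viability.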
Potency is read from the fitted curve at half-maximal effect.

SMILES | Potency [1] | Potency [2] | viability (% of control) [1] | viability, % of control [2]
O=C(NCCO)c1cc(C(=O)NCCO)cc(C(=O)NCCO)c1 | inactive | inactive | – | –
CN[C@@H]1[C@@H](O)[C@@H](O[C@@H]2[C@@H](O)[C@H](O[C@H]3O[C@H](CN)[C@@H](O)[C@H](O)[C@H]3O)[C@@H](N)C[C@H]2NC(=O)[C@@H](O)CN)OC[C@]1(C)O | inactive | inactive | – | –
O=C(Nc1ccc(CN2CCOCC2)cc1)c1ccc(-c2cccc(Cl)c2)o1 | 8.2 µM (active) | 9.2 µM (active) | – | –
CC1(C)CCCC2(C)C1CC=C1C(=O)OC(O)C12O (stereo not given) | inactive | inactive | – | –
COc1cc([C@H]2OC[C@@H]3[C@@H](c4ccc(O[C@@H]5O[C@H](CO)[C@@H](O)[C@H](O)[C@H]5O)c(OC)c4)OC[C@]23O)ccc1O | inactive | inactive | – | –
COC(=O)C1=CO[C@@H](O[C@@H]2O[C@H](CO)[C@@H](O)[C@H](O)[C@H]2O)[C@H]2[C@@H]1[C@H](O)[C@H](O)[C@]2(C)O | inactive | inactive | – | –
CC(O)(C(=O)C1CC1(CO)COC1OC(CO)C(O)C(O)C1O)C1C(O)CC2C3CC=C4CC(O)CC(O)C4(C)C3C(O)CC21C (stereo not given) | 0.217 µM (active) | 0.217 µM (active) | – | –
COC(=O)[C@@]1(O)C=CC[C@@H]2[C@@]3(C)C[C@@H](c4ccoc4)OC(=O)[C@H]3CC[C@]21C | inactive | inactive | – | –
O=C(O)c1cccc(C(=O)CCC2OC(n3cnc4c(=O)[nH]cnc43)C(O)C2O)c1 (stereo not given) | inactive | inactive | – | –
COc1cc(O)cc(C)c1C(=O)O[C@H]1[C@@H](O)[C@@H](n2ccc(=O)[nH]c2=O)O[C@@H]1CO | inactive | inactive | – | –
CC/C=C\C(O)C(O)C1=C(C)C(=O)C2(O1)C(=O)NC(OC)(C(=O)c1ccccc1)C2O (stereo not given) | inactive | inactive | – | –
OC1COC(OCC2OC(OCCc3ccccc3)C(O)C(O)C2O)C(O)C1O (stereo not given) | inactive | inactive | – | –
C=CCN(/C=C1\C(=O)OC(COC)C2(C)C1=C(O)C(=O)C1=C2C(OC(C)=O)CC2(C)C(=O)CCC12)CC=C (stereo not given) | 13 µM (active) | 20.6 µM (active) | – | –
COc1cc(/C=C/C(=O)O[C@H]2[C@H](O)[C@@H](CO)O[C@@]2(CO)O[C@H]2O[C@H](CO)[C@@H](O)[C@H](O)[C@H]2O)cc(OC)c1O | inactive | inactive | – | –
COc1cnc(-n2cnc(C)n2)c2[nH]cc(C(=O)C(=O)N3CCN(C(=O)c4ccccc4)CC3)c12 | inactive | inactive | – | –
N[C@@H](CCNCc1ccc(Cl)cc1)C(=O)N1CCCCC1 | inactive | inactive | – | –
C=CC(C)(C)O[C@@H]1O[C@H](CO[C@@H]2OC[C@](O)(CO)[C@H]2O)[C@@H](O)[C@H](O)[C@H]1O | inactive | inactive | – | –
C=C[C@H]1[C@H](O[C@@H]2O[C@H](CO)[C@@H](O)[C@H](O)[C@H]2O)OC=C(C(=O)OC)[C@H]1CC=O | inactive | inactive | – | –
C[N+]1(C)[C@@H]2CC[C@H]1CC(OC(=O)C(O)c1ccccc1)C2 (stereo not given in full) | inactive | inactive | – | –
CC(=O)O[C@H]1C[C@@H](O)C(C)(C)C2C[C@@H](OC(C)=O)[C@]3(C)C(CC[C@@]4(C)[C@H](c5ccoc5)OC(=O)[C@H]5O[C@]543)[C@]21C (stereo not given in full) | inactive | inactive | – | –

SMILES | Potency [1] | Potency [2] | viability (% of control) [1] | viability, % of control [2]
CC1=C(CCC(C)O[C@@H]2O[C@H](CO)[C@@H](O)[C@H](O)[C@H]2O)C(C)(C)CC(O)C1 (stereo not given in full) | inactive | inactive | – | –
COC(=O)C12C(=O)C(C)=C(O)C1(C)C(C)=CC1C34CCC(OC3=O)C(C)(C)C4CCC12C (stereo not given) | inactive | inactive | – | –
C/C1=C\CC(C)(C)/C=C/C/C(C(=O)O)=C/CC1 | 23.1 µM (active) | 23.1 µM (active) | – | –
CC(C)=CCC(O)/C(C)=C/CO[C@@H]1O[C@H](CO)[C@@H](O)[C@H](O)[C@H]1O (stereo not given in full) | inactive | inactive | – | –
O=C(/C=C/c1ccc(O)cc1)OC1[C@H](O)CC(O)(C(=O)O)C[C@H]1O (stereo not given in full) | inactive | inactive | – | –
NC(=O)CCCSc1nc(N)nc(-c2c(Cl)cc3c4c(cccc24)COC3)n1 | 0.0651 µM (active) | 0.092 µM (active) | – | –
Cc1ccc(C(=O)Nc2noc3ccccc23)cc1 | inactive | 10.3 µM (active) | – | –
C=CCc1ccc(O[C@@H]2O[C@H](CO)[C@@H](O)[C@H](O)[C@H]2O)c(OC)c1 | inactive | inactive | – | –
COc1cc(/C=C/C(=O)OC[C@H]2O[C@@H](OC3CC(C)=C(C(=O)O)C(C)(C)C3)[C@H](O)[C@@H](O)[C@@H]2O)cc(OC)c1O (stereo not given in full) | inactive | inactive | – | –
C=C(C)C(=O)O[C@H]1[C@H]2C(=C)C(=O)O[C@@H]2C[C@@H](C)[C@@H]2O[C@@H]2C(=O)[C@](C)(O)[C@@H]1OC(=O)C(=C)C | 1 µM (active) | 1 µM (active) | – | –
CNC(=O)COC(=O)NCCC1CCN(c2cccc(C)n2)CC1 | inactive | inactive | – | –
CS(=O)(=O)c1ccc([C@@H](CC2CCCC2)C(=O)Nc2nccs2)cc1 | 8.33 µM (active) | 7.42 µM (active) | – | –
CCOC(=O)CCC(=O)O[C@H]1[C@H](O[C@@H]2[C@@H](C)[C@H](O[C@H]3C[C@@](C)(OC)[C@@H](O)[C@H](C)O3)[C@@H](C)C(=O)O[C@H](CC)[C@@](C)(O)[C@H](O)[C@@H](C)C(=O)[C@H](C)CC2(C)O)O[C@H](C)C[C@@H]1N(C)C (stereo not given in full) | inactive | inactive | – | –
CC(C)(C)c1ccc(S(=O)(=O)Nc2ccc(-n3ccnc3)cc2)cc1 | 10.3 µM (active) | 10.3 µM (active) | – | –
CCNC(=O)[C@@H]1CCCN1C(=O)[C@H](CCCN=C(N)N)NC(=O)[C@H](CC(C)C)NC(=O)[C@@H](C)NC(=O)[C@H](Cc1ccc(O)cc1)NC(=O)[C@H](CO)NC(=O)[C@H](Cc1c[nH]c2ccccc12)NC(=O)[C@H](Cc1cnc[nH]1)NC(=O)[C@@H]1CCC(=O)N1 | inactive | inactive | – | –
CC1=C2C(=O)C=C(CO)[C@@H]2[C@H]2OC(=O)[C@H](C)[C@@H]2[C@@H](O)C1 | inactive | inactive | – | –
C=C1C(=O)O[C@@H]2C3=C(C)CCC[C@]3(C)CC[C@@]12O | 1.64 µM (active) | 0.731 µM (active) | – | –
COc1c2c(c(C)c3c1C(=O)OC3)O[C@@]1(C)CCC3(C(C)(C)O)OC(=O)CC[C@]3(C)[C@H]1C2 (stereo not given in full) | inactive | inactive | – | –
COc1cc(C(C)=O)ccc1O[C@@H]1O[C@H](CO[C@@H]2OC[C@@H](O)[C@H](O)[C@H]2O)[C@@H](O)[C@H](O)[C@H]1O | inactive | inactive | – | –
CCC(C)C(=O)O[C@@H]1[C@@H](O)[C@@H](O[C@H]2O[C@H](CO)[C@@H](O)[C@H](O)[C@H]2O)O[C@H](CO)[C@H]1O (stereo not given in full) | inactive | inactive | – | –

SMILES | Potency [1] | Potency [2] | viability (% of control) [1] | viability, % of control [2]
COc1cc2c(c(OC)c1O)C(c1ccc(O)cc1)C1C(=O)OC3C(COC(=O)C1=C2)OC(CO)(OC1OC(COC(=O)/C=C/c2ccc(OC4OC(C)C(O)C(O)C4O)cc2)C(O)C(O)C1O)C3O (stereo not given) | – | – | 95.6% [at 9.25 µM] | 81.2% [at 9.25 µM]
CCN(CC)CCCCNc1ncc2cc(-c3c(Cl)cccc3Cl)c(NC(=O)NC(C)(C)C)nc2n1 | 0.517 µM (active) | 0.58 µM (active) | – | –
CC(C)[C@@](O)(c1ccc2cc(OC(F)F)c(OC(F)F)cc2c1)c1cn[nH]n1 | 18.4 µM (active) | 20.6 µM (active) | – | –
COc1cc(C(O)C(CO)Oc2ccc(CCCO[C@@H]3O[C@@H](C)[C@H](O)[C@@H](O)[C@H]3O)cc2OC)ccc1O (stereo not given in full) | inactive | inactive | – | –
CCC(C)/C=C(C)/C=C/C1=CC2=C(Cl)C(=O)C(C)(OC(C)=O)C(=O)C2=CN1C1CCCCN(C(CCC(N)=O)C(=O)O)C1=O (stereo not given) | inactive | inactive | – | –
O=C(CCC1CCN(Cc2ccccc2)CC1)c1ccc2c(c1)NCCCC2 | 23.1 µM (active) | 14.6 µM (active) | – | –
COc1ccc(C[C@H](C)NC[C@@H](O)c2ccc(O)c(NC=O)c2)cc1 | inactive | inactive | – | –
C[C@@H]1O[C@@H](OC[C@H]2O[C@@H](OCCc3ccccc3)[C@H](O)[C@@H](O)[C@@H]2O)[C@H](O)[C@H](O)[C@H]1O | inactive | inactive | – | –
Cc1cc(Nc2nn(-c3ccccc3)c(=O)c3ccccc23)n[nH]1 | 0.146 µM (active) | 0.461 µM (active) | – | –
CC(C)=CCC/C(C)=C/CCC1(C)Oc2c(c(O)cc3c2CN(C(CCC(=O)O)C(=O)O)C3=O)CC1O (stereo not given) | inactive | inactive | – | –
CC(C)COc1ccc(CNC(=O)N(Cc2ccc(F)cc2)C2CCN(C)CC2)cc1 | 18.4 µM (active) | 13 µM (active) | – | –
OC/C=C/c1ccc(O[C@@H]2O[C@H](CO)[C@@H](O)[C@H](O)[C@H]2O)cc1 | inactive | inactive | – | –
CC1=CC(=O)CC(C)(C)[C@@]1(O)/C=C/C(C)O[C@@H]1O[C@H](CO)[C@@H](O)[C@H](O)[C@H]1O (stereo not given in full) | inactive | inactive | – | –
CC(CO)C1CCC2(C)CC3C(CO)CC(O)C3C(C)(O)C/C=C/12 (stereo not given) | inactive | inactive | – | –
Cc1cc(C(=O)N2Cc3cnn(C)c3Nc3ccccc32)ccc1CNC(=O)N1CCC[C@H]1C(=S)N1CCCN(C)CC1 | inactive | inactive | – | –
CC(C)(C)[C@H](NC(=O)c1ccc(N)c(Cl)c1)C(=O)N1CCC[C@H]1C(=O)N[C@H](C#N)CC(=O)O | inactive | inactive | – | –
CN1c2ccccc2C(=O)N2CCC3c4ccccc4NC3C21 (stereo not given) | 2.55 µM (active) | 1.8 µM (active) | – | –
COc1ccccc1-n1c(SCC(=O)Nc2nc3ccc(C)cc3s2)nc2c(c1=O)SCC2 | inactive | inactive | – | –
CC[C@H](CO)Nc1nc(Nc2cccc(-c3ccccn3)c2)c2ncn(C(C)C)c2n1 | 2.59 µM (active) | 5.17 µM (active) | – | –
CC[C@]1(O)CC2CN(CCc3c([nH]c4ccccc34)[C@@](C(=O)OC)(c3cc4c(cc3OC)N(C=O)[C@H]3[C@@](O)(C(=O)OC)[C@H](OC(C)=O)[C@]5(CC)C=CCN6CC[C@]43[C@@H]65)C2)C1 (stereo not given in full) | 0.0805 µM (active) | 0.0508 µM (active) | – | –
